Assay results: PubChem BioAssay (Tox21)
Where “and” joins values, the source holds several entries; their conditions need not be identical. Identical values can stand only once. Records with an inconclusive call do not appear. A call without a number means that no potency is given here. Some structures have more than one record in an assay (separate samples or runs), and their calls can disagree. Calls of active or inactive are those of the source. Unless noted, calls come from the whole dose curve; as a rule, active = well fitted curve in the direction sought with a large enough effect in the repeat runs; inconclusive = weak or mixed curves; inactive = no such curve, though single readings can be large; an effect the other way counts as inactive or inconclusive.

Experiments:
[1] = qHTS assay to identify small molecule agonists of the RXR signaling pathway - cell viability counter screen (AID 1159529); note: nearly all actives have a fitted effect of over 50% in size; note: potency is the fitted concentration of half-maximal effect
Summary of the method: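 Steps: seed RXR-alpha-UAS-bla HEK 293T cells in assay medium containing 2% charcoal-stripped FBS; incubate 5 hr; add compounds in DMSO; incubate 16 hr at 37 C; after the bla read, add CellTiter-Glo and read luminescence at 30 min.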

[2] = qHTS assay to identify small molecule antagonists of the retinoid acid receptor (RAR) signaling pathway - cell viability counter screen (AID 1159551); note: nearly all actives have a fitted effect of over 35% in size; note: potency is the fitted concentration of half-maximal effect
Summary of the method: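 C3RL4 RARE-luciferase line; cpds + retinol 1 uM final, 6 h, 37 C/5% CO2; CellTiter-Glo ATP luminescence, 30 min RT.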

[3] = qHTS assay to identify small molecule antagonists of the retinoic acid receptor (RAR) signaling pathway (AID 1159552; note: nearly all actives have a fitted effect of over 50% in size; note: potency is the fitted concentration of half-maximal effect)
Summary of the method: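 Retinol at 1 uM final stimulated RARE-luciferase expression in C3RL4 cells exposed to test compounds for 6 hr at 37 C. Reduced luminescence, read 30 min after detection reagent, indicated pathway antagonism.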

[4] = qHTS assay to identify small molecule agonists of the retinoic acid receptor (RAR) signaling pathway (AID 1159553); conditions: C3RL4 RARE luciferase reporter, agonist, 6 h; activation: at 73.3 µM (top of the series) unless noted; note: potency is the fitted concentration of half-maximal effect
Summary of the method: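 RARE-luc C3RL4 cells; overnight attachment 37 C/5% CO2; compound (DMSO) 6 hr; luciferase reagent, 30 min RT; luminescence read-out.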

[5] = qHTS assay to identify small molecule antagonists of the estrogen related receptor (ERR) signaling pathway from Tox21 library - cell viability counter screen (AID 1224834); note: nearly all actives have a fitted effect of over 30% in size
Summary of the method: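 Multiplexed viability counter screen in ERR cells: 17.5 h compound exposure at 37 C, CellTiter-Fluor added, 30 min at 37 C/5% CO2, fluorescence read.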

[6] = biological target: Luciferin 4-monooxygenase (Photinus pyralis) (UniProt P08659); assay: qHTS assay to identify small molecule inhibitors of firefly luciferase (AID 1224835); note: nearly all actives have a fitted effect of over 25% in size
Summary of the method: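 Inhibition of purified Photinus luciferase is measured by luminescence. Substrate levels (D-luciferin, ATP) sit at their KM values. Each compound is tested in a concentration series.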

[7] = qHTS assay to identify small molecule agonists of the constitutive androstane receptor (CAR) signaling pathway - cell viability counter screen (AID 1224836); note: nearly all actives have a fitted effect of over 45% in size
Summary of the method: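 Cells were seeded and incubated 4 hrs. Compounds were added across 15 concentrations together with PK11195 at 0.75 uM final. Plates were incubated 23 hrs at 37 C. CellTiter-Fluor was added and fluorescence measured.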

[8] = qHTS assay to identify small molecule antagonists of the constitutive androstane receptor (CAR) signaling pathway - cell viability counter screen (AID 1224837); note: nearly all actives have a fitted effect of over 45% in size
Summary of the method: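 Read-out: CellTiter-Fluor fluorescence after 23 hr at 37 C/5% CO2. Cells: HepG2 double-stable for hCAR and CYP2B6-2.2kb. Compounds tested at 15 concentrations in the presence of CITCO, final concentration 50 nM.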

[9] = biological target: Nuclear receptor subfamily 1 group I member 3 (Homo sapiens) (UniProt Q14994); assay: qHTS assay to identify small molecule antagonists of the constitutive androstane receptor (CAR) signaling pathway (AID 1224838);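 note: HepG2 cells stably expressing hCAR with CYP2B6 luciferase reporter stimulated by CITCO; nearly all actives have a fitted effect of over 40% in size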
Summary of the method: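 Read-out: ONE-Glo luciferase luminescence after 30 min at room temperature. HepG2-CYP2B6-hCAR double-stable cells, compounds in 15-point titration plus 50 nM CITCO final, 24 h at 37 C/5% CO2.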

[10] = biological target: Nuclear receptor subfamily 1 group I member 3 (Homo sapiens) (UniProt Q14994); assay: qHTS assay to identify small molecule agonists of the constitutive androstane receptor (CAR) signaling pathway (AID 1224839); note: nearly all actives have a fitted effect of over 15% in size; note: potency is the fitted concentration of half-maximal effect;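 for activation: HepG2 cells stably carrying human CAR and a CYP2B6 luciferase reporter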
Summary of the method: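 Cells were plated and incubated 4 hrs, then dosed with compounds at 15 concentrations. PK11195 was added to 0.75 uM final. After 24 hrs at 37 C, luciferase luminescence was measured.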

[11] = qHTS assay to identify small molecule antagonists of the estrogen related receptor signaling pathway with the pleiotropic PPARgamma coactivator (PGC) from Tox21 10K library - cell viability counter screen (AID 1224840; active = well fitted cell-killing curve with a large enough effect in the repeat runs, not every such curve was filed as active; note: nearly all actives have a fitted effect of over 40% in size)
Summary of the method: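 Fluorescence read-out of CellTiter-Fluor viability reagent, added after cells had been exposed to compound in DMSO for 17.5 h at 37 C; 30 min development at 37 C/5% CO2. Cells: PGC/ERR line, 2,000/well.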

[12] = qHTS assay to identify small molecule antagonists of the estrogen related receptor signaling pathway with the pleiotropic PPARgamma coactivator (PGC) from Tox21 10K library (AID 1224841; call rule not given here; note: actives are mostly falling curves and most rising ones were filed inactive; nearly all actives have a fitted effect of over 50% in size; note: potency is the fitted concentration of half-maximal effect)
Summary of the method: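 Luminescence read-out (One-Glo luciferase reagent, 30 min at room temperature) from PGC/ERR cells exposed to DMSO-dissolved test compounds for 18 h at 37 C; cells, 2,000 per well, had been preincubated 6 h before compound transfer.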

[13] = qHTS assay to identify small molecule agonists of the estrogen related receptor signaling pathway with the pleiotropic PPARgamma coactivator (PGC) from Tox21 10K library (AID 1224842); note: nearly all actives have a fitted effect of over 15% in size
Summary of the method: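 Luminescence from One-Glo (30 min, room temperature) measured after PGC/ERR cells had 18 h at 37 C with pinned compound (23 nL in DMSO). Cells had been seeded at 2,000 per well and pre-incubated 6 h.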

[14] = qHTS assay to identify small molecule agonists of the hypoxia (HIF-1) signaling pathway - cell viability counter screen (AID 1224844; calls by dose curve; note: nearly all actives have a fitted effect of over 50% in size; note: potency is the fitted concentration of half-maximal effect)
Summary of the method: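 CellTiter-Glo luminescence read-out, 30 min RT, taken in the same wells as the beta-lactamase HRE reporter assay; HRE-bla ME-180 cells, 0.5% dialyzed FBS, 17 hr compound treatment at 37C, 5% CO2.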

[15] = biological target: Thyrotropin receptor (Homo sapiens) (UniProt P16473); assay: qHTS assay to identify small molecule agonists of the thyroid stimulating hormone receptor (TSHR) signaling pathway (AID 1224843; calls by dose curve; note: nearly all actives have a fitted effect of over 45% in size)
Summary of the method: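 Agonist activity read as cAMP rise via d2/cryptate HTRF competition, 1 h room-temperature detection, in HEK293 cells expressing TSHR. Fifteen-point titrations, each run in triplicate, with a 30 min room-temperature incubation beforehand.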

[16] = qHTS assay to identify small molecule antagonists of the estrogen related receptor signaling pathway with the pleiotropic PPARgamma coactivator (PGC) cell viability counter screen (AID 1224822)
Summary of the method: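 Fluorescence read-out of CellTiter-Fluor after 30 min at 37 C; PGC/ERR cells, 2,000 per well, had been exposed to DMSO-dissolved compounds for 17.5 h following a 6 h pre-incubation.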

Sequence of Nuclear receptor subfamily 1 group I member 3 (Homo sapiens) (Q14994 whole entry, looked up): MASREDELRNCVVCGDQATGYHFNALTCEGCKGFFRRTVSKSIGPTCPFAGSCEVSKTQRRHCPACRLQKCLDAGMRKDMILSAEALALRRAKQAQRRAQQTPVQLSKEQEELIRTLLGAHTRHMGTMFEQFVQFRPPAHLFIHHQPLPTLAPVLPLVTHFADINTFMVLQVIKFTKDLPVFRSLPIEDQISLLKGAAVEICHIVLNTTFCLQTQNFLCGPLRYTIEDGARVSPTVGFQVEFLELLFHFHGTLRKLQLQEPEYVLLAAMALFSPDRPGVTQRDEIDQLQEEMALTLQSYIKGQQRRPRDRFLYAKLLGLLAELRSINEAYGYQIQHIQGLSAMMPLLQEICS
Sequence of Luciferin 4-monooxygenase (Photinus pyralis) (P08659 whole entry, looked up): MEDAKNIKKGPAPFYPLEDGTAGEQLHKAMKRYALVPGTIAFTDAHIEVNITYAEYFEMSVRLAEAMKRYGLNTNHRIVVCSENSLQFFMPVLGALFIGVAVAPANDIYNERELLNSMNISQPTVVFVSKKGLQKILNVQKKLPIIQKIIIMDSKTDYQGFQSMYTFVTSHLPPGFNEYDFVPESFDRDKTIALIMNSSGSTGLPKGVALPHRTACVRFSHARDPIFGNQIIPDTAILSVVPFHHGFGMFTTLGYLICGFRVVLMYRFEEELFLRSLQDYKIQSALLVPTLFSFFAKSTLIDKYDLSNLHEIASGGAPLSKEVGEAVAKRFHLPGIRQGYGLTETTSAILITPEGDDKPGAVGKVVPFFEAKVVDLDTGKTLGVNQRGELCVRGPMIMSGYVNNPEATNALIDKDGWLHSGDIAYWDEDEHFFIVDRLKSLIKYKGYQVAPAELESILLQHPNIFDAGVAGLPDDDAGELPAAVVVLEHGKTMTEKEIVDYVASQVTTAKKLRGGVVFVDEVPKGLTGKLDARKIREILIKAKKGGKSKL
Sequence of Thyrotropin receptor (Homo sapiens) (P16473 whole entry, looked up): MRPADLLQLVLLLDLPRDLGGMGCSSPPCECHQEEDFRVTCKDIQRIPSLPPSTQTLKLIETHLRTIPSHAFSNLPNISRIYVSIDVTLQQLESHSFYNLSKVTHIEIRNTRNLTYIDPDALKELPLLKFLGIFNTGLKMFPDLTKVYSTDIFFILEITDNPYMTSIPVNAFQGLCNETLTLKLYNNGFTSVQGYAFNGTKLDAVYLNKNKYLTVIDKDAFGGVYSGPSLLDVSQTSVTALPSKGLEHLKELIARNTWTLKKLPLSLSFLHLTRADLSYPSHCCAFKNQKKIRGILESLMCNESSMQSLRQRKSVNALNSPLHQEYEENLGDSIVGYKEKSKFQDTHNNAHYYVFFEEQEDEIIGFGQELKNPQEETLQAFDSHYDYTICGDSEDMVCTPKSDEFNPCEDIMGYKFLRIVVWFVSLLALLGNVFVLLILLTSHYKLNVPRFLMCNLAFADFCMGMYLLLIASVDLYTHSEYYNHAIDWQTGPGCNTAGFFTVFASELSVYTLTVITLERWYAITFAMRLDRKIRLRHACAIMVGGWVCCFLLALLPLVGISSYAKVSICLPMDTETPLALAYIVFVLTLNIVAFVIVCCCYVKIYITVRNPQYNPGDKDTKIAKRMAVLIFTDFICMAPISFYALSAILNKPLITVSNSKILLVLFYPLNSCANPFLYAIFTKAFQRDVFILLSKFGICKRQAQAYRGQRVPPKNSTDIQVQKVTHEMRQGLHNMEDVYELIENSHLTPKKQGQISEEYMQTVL

| SMILES | Potency [1] | Potency [2] | Potency [3] | Potency [4] | Potency [5] | Potency [6] | Potency [7] | Potency [8] | Potency [9] | Potency [10] | Potency [11] | Potency [12] | Potency [13] | Potency [14] | Potency [15] | Potency [16] |
| --- | --- | --- | --- | --- | --- | --- | --- | --- | --- | --- | --- | --- | --- | --- | --- | --- |
| Nc1ccc2ccccc2c1 | inactive | inactive | inactive | 33.2 µM (active) | inactive | inactive | inactive | inactive | inactive | 52.6 µM (active) and 48.6 µM (active) | inactive | inactive | inactive | inactive |  |  |
| CC1(C)C(C(=O)OC(C#N)c2cccc(Oc3ccccc3)c2)C1(C)C (configuration not stated) | inactive | inactive | inactive | inactive | inactive | inactive | inactive | inactive | inactive | 12.3 µM (active) and 24.3 µM (active) | inactive | 27.5 µM (active) | inactive | inactive |  |  |
| Cc1ccc(N=CN(C)C=Nc2ccc(C)cc2C)c(C)c1 | 43.8 µM (active) and 43.6 µM (active) and inactive | inactive | inactive | inactive | inactive | inactive | inactive | inactive | inactive | inactive | inactive |  |  | 43.8 µM (active) and 30.9 µM (active) and inactive | inactive |  |
| O=NN1CCOCC1 | inactive | inactive | inactive | inactive | inactive | inactive | inactive | inactive |  |  | inactive |  |  | inactive | inactive |  |
| ClCC(Cl)CCl | inactive | inactive | inactive | inactive | inactive | inactive | inactive | inactive | inactive | inactive | inactive | inactive | inactive | inactive | inactive |  |
| CN(C)c1ccccc1 | inactive | inactive | inactive | inactive | inactive | inactive | inactive | inactive |  |  | inactive | inactive | inactive | inactive | inactive |  |
| Oc1ccc(Cl)cc1Cc1ccccc1 | 49 µM (active) and 24.8 µM (active) | 55.1 µM (active) and inactive | 27.6 µM (active) and inactive | inactive |  |  | inactive | inactive | inactive | 31 µM (active) and inactive | inactive |  |  | 49.6 µM (active) and inactive | inactive | inactive |
| CS(=O)(=O)NC(=O)c1cc(Oc2ccc(C(F)(F)F)cc2Cl)ccc1[N+](=O)[O-] | inactive | inactive | inactive | inactive | inactive | inactive |  | inactive | inactive |  | inactive |  |  | inactive | inactive |  |
| COP(=S)(OC)Oc1ccc(Sc2ccc(OP(=S)(OC)OC)cc2)cc1 | inactive | inactive | inactive | 61.1 µM (active) and inactive | inactive |  | inactive | inactive | inactive | 61.1 µM (active) and inactive | inactive | inactive | inactive | inactive | inactive |  |
| Brc1ccc(Br)cc1 | inactive | inactive | inactive | inactive | inactive | inactive | inactive | inactive | inactive | inactive | inactive | inactive | inactive | inactive | inactive |  |
| O=P(OCCCl)(OCCCl)OCCCl | inactive | inactive | inactive | inactive | inactive | inactive |  | inactive | inactive | inactive | inactive | 4.81 µM (active) and inactive | inactive | inactive |  |  |
| Nc1ncn[nH]1 | inactive | inactive | inactive | inactive | inactive | inactive | inactive | inactive | inactive | inactive | inactive |  |  | inactive | inactive |  |
| CC(C)(c1ccc(OCC2CO2)cc1)c1ccc(OCC2CO2)cc1 (configuration not stated) | 49.6 µM (active) and inactive | inactive | inactive | inactive | inactive | inactive | inactive | inactive | inactive | inactive | inactive | 69.5 µM (active) and inactive | inactive |  | inactive |  |
| CC1(C)Cc2cccc(O)c2O1 | inactive | inactive | inactive | inactive | inactive | inactive | inactive | inactive | inactive | inactive | inactive |  |  | inactive | inactive |  |
| CSc1nc(NC(C)C)nc(NC(C)C)n1 | inactive | inactive | inactive | inactive | inactive | inactive | inactive | inactive | inactive |  | inactive | inactive | inactive | inactive |  |  |
| CC(C)(O)C(=O)Nc1ccc([N+](=O)[O-])c(C(F)(F)F)c1 | inactive | inactive | inactive | inactive | inactive | inactive | inactive | inactive | inactive |  | inactive | 27.9 µM (active) | inactive | inactive | inactive |  |
